# Tests used:
# [1] = molecular target: Tumor necrosis factor receptor superfamily member 10B (Homo sapiens) (UniProt O14763); assay: caspase-8 TRAIL sensitization, hit retest, confirmation, cell-based, NB7+caspase-8, with/without TRAIL, luminescence panel (AID 651596); conditions: NB7 neuroblastoma + caspase-8, TRAIL sensitization, luminescence viability, with TRAIL, mean of runs, at 10 µM, stronger effect = higher value
# [2] = as above; conditions: NB7 neuroblastoma + caspase-8, without TRAIL, luminescence viability, without TRAIL, mean of runs, at 10 µM
# Tumor necrosis factor receptor superfamily member 10B (Homo sapiens), sequence (O14763 whole entry, looked up): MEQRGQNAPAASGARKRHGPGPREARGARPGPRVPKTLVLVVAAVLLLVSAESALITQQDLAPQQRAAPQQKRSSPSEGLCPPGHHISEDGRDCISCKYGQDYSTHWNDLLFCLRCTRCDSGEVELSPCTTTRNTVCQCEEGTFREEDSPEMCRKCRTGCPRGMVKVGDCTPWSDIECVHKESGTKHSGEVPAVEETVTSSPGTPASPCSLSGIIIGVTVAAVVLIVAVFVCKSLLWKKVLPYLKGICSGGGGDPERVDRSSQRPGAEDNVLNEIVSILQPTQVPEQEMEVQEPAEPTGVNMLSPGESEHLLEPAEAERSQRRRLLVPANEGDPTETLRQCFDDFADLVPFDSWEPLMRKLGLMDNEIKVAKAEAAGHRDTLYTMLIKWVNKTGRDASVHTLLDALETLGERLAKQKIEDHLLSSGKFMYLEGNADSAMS
compound,measurement,setting,value
c1ccc2nc3c(nc2c1)[nH]c1ccccc13,activity,[1],45.7%
same,activity,[2],44.5%
Cc1ccc2nc(-c3ccc(NC(=O)COC(=O)c4ccc([N+](=O)[O-])o4)cc3)sc2c1,activity,[1],70.1%
same,activity,[2],69.9%
O=C(CCl)N=c1sccn1Cc1cccc2ccccc12,activity,[1],98.8%
same,activity,[2],99.1%
CCC(=O)Nc1cc2nn(-c3ccc(OC)cc3)nc2cc1C,activity,[1],62.5%
same,activity,[2],61.8%
COc1cc2nc(N3CCN(c4cc(C)ccc4C)CC3)nc(N)c2cc1OC,activity,[1],56.7%
same,activity,[2],88.7%
Cc1ccc(CS(=O)(=O)c2ncc(Cl)c(C(=O)Nc3ccc(OC(F)F)cc3)n2)cc1,activity,[1],5.62%
same,activity,[2],-6.55%
C=Cc1ccc(Cn2c(C)c(C(=O)NCc3ccc(Cl)c(Cl)c3)sc2=O)cc1,activity,[1],91.2%
same,activity,[2],68%
C/C(Cn1nnc([N+](=O)[O-])n1)=N\NC(=O)c1ccc(O)cc1,activity,[1],50.4%
same,activity,[2],48.3%
CC(C)Oc1ccc(C(=O)NC2=NCCS2)cc1,activity,[1],57.7%
same,activity,[2],61.8%
O=C(Nc1ccc(-c2cn3ccccc3n2)cc1)c1cccs1,activity,[1],76.2%
same,activity,[2],66.1%
CCc1ccc(C(=O)Cn2ncc(Cl)c(Cl)c2=O)cc1,activity,[1],99.2%
same,activity,[2],99.4%
CNS(=O)(=O)c1cccc(C(=O)OCC(=O)c2cc(C)n(CC3CCCO3)c2C)c1 (stereo not given),activity,[1],77.7%
same,activity,[2],67%
O=C(Nc1ccc2c(c1)nc1n2CCSC1)c1ccco1,activity,[1],77.4%
same,activity,[2],75.2%
O=C(CC1SC(=Nc2ccccc2F)N(CCN2CCOCC2)C1=O)Nc1ccc(F)cc1F (stereo not given),activity,[1],-3.85%
same,activity,[2],-7.28%
Cc1ccc(C(=O)N/C(=C\c2ccc(-c3ccccc3[N+](=O)[O-])o2)C(=O)NCCN(C)C)cc1,activity,[1],42%
same,activity,[2],99.7%
